Assay results taken from PubChem BioAssay AID1159580 (chemical genetic matrix, 2015).
About 2,000 (36%) of roughly 5,500 compounds were called active. Roughly 18% stayed inconclusive and do not appear here. The list shows a part of the results. Values without a mark were called inactive. Rule as the data show it: active = normalized growth mostly below about 0.91 (no sharp cut-off); inconclusive = no clear call, values can overlap the other calls; inactive = mostly above about 0.92.

Assay: chemical genetic growth profiling, strain panel (AID 1159580);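 also: tested at 20 µM; growth read once vehicle control cultures reached saturation at 30 °C; 1 = growth at the plate median or of vehicle wells; lower values mean less growth of the strain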
Conditions: S. cerevisiae deletion strains, growth OD

`COc1ccc(-c2coc3cc(OC(C)=O)cc(OC(C)=O)c3c2=O)cc1` gave a normalized growth (locus YAL021C, strain ccr4, stronger effect = lower value) of 0.964, a normalized growth (locus YAL026C, strain drs2, stronger effect = lower value) of 0.949 and a normalized growth (locus YAL030W, strain snc1, stronger effect = lower value) of 0.958. For the same compound, the normalized growth (locus YBL061C, strain skt5, stronger effect = lower value) was 0.96, the normalized growth (locus YBR009C, strain hhf1, stronger effect = lower value) was 0.958 and the normalized growth (locus YBR023C, strain chs3, stronger effect = lower value) was 0.967. For the same compound, the normalized growth (locus YBR171W, strain sec66, stronger effect = lower value) was 0.937, the normalized growth (locus YBR231C, strain swc5, stronger effect = lower value) was 0.957 and the normalized growth (locus YBR279W, strain paf1, stronger effect = lower value) was 0.984. For the same compound, the normalized growth (locus YCL011C, strain gbp2, stronger effect = lower value) was 0.919, the normalized growth (locus YCL016C, strain dcc1, stronger effect = lower value) was 0.925 and the normalized growth (locus YCL061C, strain MRC1, stronger effect = lower value) was 0.96. The normalized growth (locus YCL069W, strain vba3, stronger effect = lower value) was 0.953, the normalized growth (locus YCR088W, strain abp1, stronger effect = lower value) was 0.968 and the normalized growth (locus YDL005C, strain med2, stronger effect = lower value) was 0.961. It also gave a normalized growth (locus YDL040C, strain nat1, stronger effect = lower value) of 0.983, a normalized growth (locus YDR001C, strain nth1, stronger effect = lower value) of 0.939 and a normalized growth (locus YDR069C, strain doa4, stronger effect = lower value) of 0.92. For the same compound, the normalized growth (locus YDR137W, strain rgp1, stronger effect = lower value) was 0.871, the normalized growth (locus YDR159W, strain sac3, stronger effect = lower value) was 0.953 and the normalized growth (locus YDR195W, strain ref2) was 1.01. The normalized growth (locus YDR297W, strain sur2, stronger effect = lower value) was 0.985, the normalized growth (locus YDR334W, strain swr1, stronger effect = lower value) was 0.887 (active) and the normalized growth (locus YDR335W, strain msn5, stronger effect = lower value) was 0.967. For the same compound, the normalized growth (locus YDR392W, strain spt3, stronger effect = lower value) was 0.576 (active), the normalized growth (locus YEL003W, strain gim4, stronger effect = lower value) was 0.977 and the normalized growth (locus YEL037C, strain rad23, stronger effect = lower value) was 0.972. For the same compound, the normalized growth (locus YEL061C, strain CIN8 (second series), stronger effect = lower value) was 0.965, the normalized growth (locus YER015W, strain faa2, stronger effect = lower value) was 0.951 and the normalized growth (locus YER016W, strain bim1, stronger effect = lower value) was 0.972. It also gave a normalized growth (locus YER111C, strain swi4, stronger effect = lower value) of 0.968, a normalized growth (locus YER155C, strain BEM2 (second series), stronger effect = lower value) of 0.878 and a normalized growth (locus YFR010W, strain ubp6, stronger effect = lower value) of 0.955. The normalized growth (locus YGL167C, strain pmr1, stronger effect = lower value) was 0.965, the normalized growth (locus YGL173C, strain kem1, stronger effect = lower value) was 0.922 and the normalized growth (locus YGL227W, strain vid30, stronger effect = lower value) was 0.955. The normalized growth (locus YGL240W, strain doc1, stronger effect = lower value) was 0.961, the normalized growth (locus YGL253W, strain hxk2, stronger effect = lower value) was 0.925 and the normalized growth (locus YHR013C, strain ard1, stronger effect = lower value) was 0.902. The normalized growth (locus YHR027C, strain rpn1, stronger effect = lower value) was 0.951, the normalized growth (locus YHR142W, strain chs7, stronger effect = lower value) was 0.874 (active) and the normalized growth (locus YJL092W, strain hpr5, stronger effect = lower value) was 0.923. The normalized growth (locus YJL095W, strain BCK1 (second series), stronger effect = lower value) was 0.963, the normalized growth (locus YJL115W, strain asf1, stronger effect = lower value) was 0.914 and the normalized growth (locus YJL129C, strain trk1, stronger effect = lower value) was 0.861 (active). The normalized growth (locus YJL154C, strain vps35, stronger effect = lower value) was 0.97, the normalized growth (locus YJL164C, strain tpk1, stronger effect = lower value) was 0.935 and the normalized growth (locus YJL166W, strain qcr8, stronger effect = lower value) was 0.944. For the same compound, the normalized growth (locus YJL187C, strain SWE1, stronger effect = lower value) was 0.961, the normalized growth (locus YKL160W, strain elf1, stronger effect = lower value) was 0.988 and the normalized growth (locus YKR026C, strain gcn3, stronger effect = lower value) was 0.965. It also gave a normalized growth (locus YKR091W, strain srl3, stronger effect = lower value) of 0.958, a normalized growth (locus YLL001W, strain dnm1, stronger effect = lower value) of 0.929 and a normalized growth (locus YLL026W, stronger effect = lower value) of 0.967. The normalized growth (locus YLL041C, strain sdh2, stronger effect = lower value) was 0.963, the normalized growth (locus YLR027C, strain aat2, stronger effect = lower value) was 0.936 and the normalized growth (locus YLR221C, strain rsa3, stronger effect = lower value) was 0.922. The normalized growth (locus YLR258W, strain gsy2, stronger effect = lower value) was 0.964, the normalized growth (locus YLR262C, strain YPT6 (second series), stronger effect = lower value) was 0.889 and the normalized growth (locus YLR320W, strain mms22, stronger effect = lower value) was 0.927. The normalized growth (locus YLR342W, strain FKS1, stronger effect = lower value) was 0.968, the normalized growth (locus YLR357W, strain rsc2, stronger effect = lower value) was 0.981 and the normalized growth (locus YLR370C, strain arc18, stronger effect = lower value) was 0.954. It also gave a normalized growth (locus YLR384C, strain iki3, stronger effect = lower value) of 0.968, a normalized growth (locus YML120C, strain ndi1, stronger effect = lower value) of 0.925 and a normalized growth (locus YMR058W, strain fet3, stronger effect = lower value) of 0.935. For the same compound, the normalized growth (locus YMR125W, strain sto1, stronger effect = lower value) was 0.914, the normalized growth (locus YMR129W, stronger effect = lower value) was 0.966 and the normalized growth (locus YMR205C, strain PFK2, stronger effect = lower value) was 0.91. The normalized growth (locus YMR231W, strain pep5, stronger effect = lower value) was 0.978, the normalized growth (locus YNL071W, strain lat1, stronger effect = lower value) was 0.845 (active) and the normalized growth (locus YNL209W, strain ssb2, stronger effect = lower value) was 0.963. For the same compound, the normalized growth (locus YNL248C, strain rpa49, stronger effect = lower value) was 0.967, the normalized growth (locus YNL322C, strain KRE1 (second series), stronger effect = lower value) was 0.923 and the normalized growth (locus YNR049C, strain mso1, stronger effect = lower value) was 0.954. It also gave a normalized growth (locus YOR001W, strain rrp6, stronger effect = lower value) of 0.971, a normalized growth (locus YOR070C, strain gyp1, stronger effect = lower value) of 0.972 and a normalized growth (locus YOR080W, strain dia2, stronger effect = lower value) of 0.955. It also gave a normalized growth (locus YOR083W, strain WHI5, stronger effect = lower value) of 0.976, a normalized growth (locus YOR106W, strain vam3, stronger effect = lower value) of 0.928 and a normalized growth (locus YOR265W, strain rbl2, stronger effect = lower value) of 0.963. It also gave a normalized growth (locus YOR270C, strain vph1, stronger effect = lower value) of 0.834, a normalized growth (locus YPL051W, strain arl3, stronger effect = lower value) of 0.959 and a normalized growth (locus YPL078C, strain atp4, stronger effect = lower value) of 0.968. It also gave a normalized growth (locus YPL106C, strain sse1, stronger effect = lower value) of 0.913 and a normalized growth (locus YPL240C, strain hsp82, stronger effect = lower value) of 0.956.
